According to PubChem BioAssay (NCI):
The panel holds about 83,000 compounds, 20% with a hit somewhere; the sample as a whole holds those more often.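 Values shown are percent growth following 48 h exposure of cells in 96-well plates to a single concentration of compound; below 10 was considered active.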 Calls of active or inactive are those of the source.

Key:
Assay in all cases: NCI-60 one-dose screen, 48 h (100 = growth as untreated, 0 = no growth, -100 = all killed)
Details in all cases: 10 µM unless noted
[1] = test system: NCI-H23 lung
[2] = test system: NCI-H226 lung
[3] = test system: NCI-H322M lung
[4] = test system: HOP-62 NSCLC
[5] = test system: NCI-H460 lung
[6] = test system: HOP-92 NSCLC
[7] = test system: NCI-H522 lung
[8] = test system: A549/ATCC NSCLC
[9] = test system: 786-0 renal
[10] = test system: COLO 205 colon
[11] = test system: DU-145 prostate
[12] = test system: K-562 leukemia
[13] = test system: MDA-MB-231 breast
[14] = test system: RXF 393 renal
[15] = test system: SF-268 CNS
[16] = test system: SF-295 CNS
[17] = test system: SF-539 CNS
[18] = test system: UACC-257 melanoma
[19] = test system: M14 melanoma
[20] = test system: MALME-3M melanoma

Measured: growth

OC(Cc1cc(CC(O)(C(F)(F)F)C(F)(F)F)nc(CC(O)(C(F)(F)F)C(F)(F)F)c1)(C(F)(F)F)C(F)(F)F
active: [1] -5.07% | [4] -37.3% | [5] 0.458% | [6] -27.9% | [7] -18.6% | [8] 3.09% | [9] 1.13% | [10] -92.6% | [12] 9.94% | [13] -45.6% | [14] -17.2% | [16] -8.82% | [17] -1.21% | [18] -28.3%
inactive: [2] 11.6% | [3] 13.3% | [11] 24.9% | [15] 12.9% | [19] 13.7%

CC(=O)c1c(O)c(C)c(O)c2c1OC1=CC(=O)C(C(C)=O)C(=O)C12C (configuration not stated)
inactive: [1] 79.1% | [2] 88.6% | [3] 60.3% | [4] 74.3% | [5] 89.1% | [7] 71.7% | [8] 96% | [9] 69.9% | [11] 107% | [12] 68.9% | [20] 79.4% | [13] 96.3% | [14] 105% | [15] 88.9% | [16] 16.7% | [17] 98% | [18] 97.8% | [19] 67.6%
active: [6] -0.143%

O=C(c1ccc(O)c(Br)c1)c1ccc(O)c(Br)c1
inactive: [1] 103% | [2] 109% | [3] 113% | [4] 102% | [5] 111% | [6] 101% | [7] 115% | [8] 109% | [9] 107% | [10] 112% | [11] 87% | [20] 106% | [13] 101% | [14] 107% | [15] 90.6% | [16] 118% | [17] 90.1% | [18] 110%

Cc1nc([N+](=O)[O-])c(Sc2nncc(-c3ccccc3)n2)n1C
active: [20] -7.36%
inactive: [1] 82.1% | [2] 80.1% | [3] 92.1% | [4] 95.4% | [5] 110% | [6] 93.1% | [7] 95.2% | [9] 94% | [10] 74.5% | [11] 67.3% | [12] 89.7% | [13] 92.6% | [15] 93.5% | [16] 144% | [17] 106% | [18] 29.8% | [19] 88.2%

Clc1ccc(-n2ncc3c(NCCCN4CCOCC4)ncnc32)cc1
inactive: [1] 87.6% | [2] 91.8% | [3] 89.8% | [4] 87.7% | [5] 102% | [6] 71.3% | [7] 94.7% | [9] 107% | [10] 87.4% | [11] 104% | [12] 94.2% | [20] 95.7% | [13] 83.2% | [14] 90.3% | [15] 99.1% | [16] 99.4% | [17] 97% | [19] 97.2%

CCC(C)C(N)C(=O)NC(CC(N)=O)C(=O)NC(CC(C)C)C(=O)NC(CCCCN)C(=O)NC(C)C(=O)NC(CC(C)C)C(=O)NC(C)C(=O)NC(C)C(=O)NC(CC(C)C)C(=O)NC(C)C(=O)NC(CCCCN)C(=O)NC(CCCCN)C(=O)NC(C(=O)NC(CC(C)C)C(N)=O)C(C)CC (configuration not stated)
inactive: [1] 82.1% | [2] 113% | [3] 100% | [4] 74.9% | [5] 79.3% | [6] 61% | [7] 85.2% | [9] 68.1% | [10] 90% | [11] 57.9% | [12] 82.5% | [20] 52.1% | [13] 62.1% | [14] 39.6% | [15] 66.8% | [16] 106% | [17] 35.6% | [18] 104%

N#CC1c2ccccc2C=CN1C(=O)CCCl (configuration not stated)
active: [7] -71.6% | [20] 5.05%
inactive: [1] 94.2% | [2] 94.1% | [3] 93.8% | [4] 99.8% | [5] 106% | [6] 60.7% | [8] 96.2% | [9] 82% | [11] 77.7% | [12] 32.3% | [13] 103% | [15] 104% | [17] 104% | [18] 79.9%

OCCOSCCO
inactive: [1] 107% | [2] 102% | [3] 119% | [4] 104% | [5] 111% | [6] 124% | [7] 96.1% | [8] 111% | [9] 100% | [10] 119% | [11] 122% | [12] 102% | [13] 121% | [14] 100% | [15] 119% | [17] 100% | [18] 102% | [19] 100%

O/N=C1\c2ccccc2-c2ccc(F)cc21
inactive: [1] 99.4% | [2] 82.5% | [3] 92.5% | [4] 95.9% | [5] 98.9% | [6] 94.7% | [7] 100% | [8] 100% | [9] 104% | [10] 73.7% | [12] 99.1% | [20] 114% | [13] 88.2% | [14] 111% | [16] 117% | [17] 97% | [18] 110%

O=C(NNc1ccccc1)OCc1ccccc1
active: [12] 3.91%
inactive: [1] 103% | [2] 97.7% | [3] 67.6% | [4] 100% | [5] 79.5% | [6] 82% | [7] 82.1% | [9] 78.2% | [10] 97.6% | [11] 69.1% | [20] 121% | [13] 74.4% | [14] 119% | [15] 63% | [16] 58% | [17] 97.1% | [18] 92.4% | [19] 17.6%

COc1ccc2c(c1)c(CC(=O)O)c(C)n2C(=O)c1ccc(Cl)cc1
inactive: [1] 92.5% | [2] 94.8% | [3] 89.7% | [4] 100% | [5] 101% | [6] 82.8% | [7] 97.5% | [9] 77.4% | [10] 128% | [11] 107% | [12] 73.5% | [20] 85.1% | [13] 102% | [14] 109% | [15] 109% | [16] 68.6% | [17] 114% | [18] 109% | [19] 95.7%

CCCCCCCCCCCC[n+]1ccccc1 (tested in a mixture with another compound)
inactive: [2] 11.3% | [3] 31.9% | [11] 11.7%
active: [1] -2.11% | [4] -24.3% | [5] 0.69% | [6] -50.8% | [7] -53% | [8] -32.3% | [9] -50% | [12] -33.3% | [20] -38.3% | [13] -30.4% | [15] -8.98% | [16] -35.1% | [17] -10.5% | [18] -52.3% | [19] -56.6%

COC1CC(C)C(OC)c2cc(O)cc(c2O)NC(=O)/C(C)=C/C=C\C(C)C(OC(N)=O)/C(C)=C\C(C)C1OC (configuration not stated)
active: [5] 9.42% | [7] -67.4% | [10] -0.179% | [11] -29.7% | [12] -58.6% | [14] -20.5% | [16] -15.9% | [17] 6.34%
inactive: [1] 39.4% | [2] 47.8% | [3] 54.1% | [4] 37.9% | [6] 11.4% | [9] 31.3% | [20] 32.1% | [13] 32.4% | [15] 63.1% | [18] 14.4%

CCCCN(CCCC)CCCCCCCCCCO
inactive: [1] 97% | [2] 105% | [3] 95.1% | [4] 104% | [5] 110% | [6] 129% | [7] 75.9% | [8] 115% | [9] 92.1% | [10] 106% | [11] 111% | [12] 93.9% | [13] 120% | [14] 106% | [15] 109% | [17] 105% | [18] 106% | [19] 93%

N#C/C(=N\Nc1ccc(Cl)cc1)C(=O)C1CC1
inactive: [1] 42.4% | [2] 69.9% | [3] 82.1% | [4] 41.9% | [5] 44.9% | [6] 20% | [7] 35.5% | [9] 39.6% | [10] 60.4% | [11] 74.4% | [12] 63.2% | [20] 31.1% | [14] 84.9% | [16] 40.9% | [17] 59.7%
active: [18] 3.99%

O=C(/C=C/c1ccccc1)c1ccccc1O
inactive: [1] 82.3% | [2] 91.6% | [3] 90.2% | [4] 103% | [5] 93.2% | [6] 74.4% | [8] 83.9% | [9] 79.7% | [10] 105% | [12] 51.6% | [20] 97.2% | [13] 91.5% | [14] 65.7% | [15] 85.2% | [16] 94.8% | [17] 89.9% | [18] 91.8% | [19] 92.3%
